# In publication PMC11062922 (Nature Chemical Biology, 2023):
# Like-named read-outs stand apart in the source and are kept apart here.
# How the values were obtained:
# AAK1 = system: AAK1; parameters: species or system human, MV4-11 + K-562 + COLO205 + SK-N-BE2 + OVCAR-8; conditions: read-out: apparent Kd, n = 1
# BMP2K = system: BMP2K; parameters: species or system human, MV4-11 + K-562 + COLO205 + SK-N-BE2 + OVCAR-8; conditions: read-out: apparent Kd, n = 1
# CLK1 = system: CLK1; parameters: species or system human, MV4-11 + K-562 + COLO205 + SK-N-BE2 + OVCAR-8; conditions: read-out: apparent Kd, n = 1
# CLK4 = system: CLK4; parameters: species or system human, MV4-11 + K-562 + COLO205 + SK-N-BE2 + OVCAR-8; conditions: read-out: apparent Kd, n = 1
# CSNK2A1;CSNK2A3 = system: CSNK2A1;CSNK2A3; parameters: species or system human, MV4-11 + K-562 + COLO205 + SK-N-BE2 + OVCAR-8; conditions: read-out: apparent Kd, n = 1
# CSNK2A2 = system: CSNK2A2; parameters: species or system human, MV4-11 + K-562 + COLO205 + SK-N-BE2 + OVCAR-8; conditions: read-out: apparent Kd, n = 1
# FLT4 = system: FLT4; parameters: species or system human, MV4-11 + K-562 + COLO205 + SK-N-BE2 + OVCAR-8; conditions: read-out: apparent Kd; compound concentrations: 100 nM and 1000 nM (sheet 'Samples'), CATDS: 1.2160517778916E-2; n = 1
# GAK = system: GAK; parameters: species or system human, MV4-11 + K-562 + COLO205 + SK-N-BE2 + OVCAR-8; conditions: read-out: apparent Kd; compound concentrations: 100 nM and 1000 nM (sheet 'Samples'), CATDS: 1.5691521545656201E-2; n = 1
# GSK3A = system: GSK3A; parameters: species or system human, MV4-11 + K-562 + COLO205 + SK-N-BE2 + OVCAR-8; conditions: read-out: apparent Kd; compound concentrations: 100 nM and 1000 nM (sheet 'Samples'), CATDS: 1.8964305572366599E-2; n = 1
# GSK3B = system: GSK3B; parameters: species or system human, MV4-11 + K-562 + COLO205 + SK-N-BE2 + OVCAR-8; conditions: read-out: apparent Kd; compound concentrations: 100 nM and 1000 nM (sheet 'Samples'), CATDS: 1.5746210655388199E-2; n = 1
# MELK = system: MELK; parameters: species or system human, MV4-11 + K-562 + COLO205 + SK-N-BE2 + OVCAR-8; conditions: read-out: apparent Kd, n = 1
# NUAK1 = system: NUAK1; parameters: species or system human, MV4-11 + K-562 + COLO205 + SK-N-BE2 + OVCAR-8; conditions: read-out: apparent Kd, n = 1
# PAK4 = system: PAK4; parameters: species or system human, MV4-11 + K-562 + COLO205 + SK-N-BE2 + OVCAR-8; conditions: read-out: apparent Kd, n = 1
# PKN1 = system: PKN1; parameters: species or system human, MV4-11 + K-562 + COLO205 + SK-N-BE2 + OVCAR-8; conditions: read-out: apparent Kd, compound concentrations: 100 nM and 1000 nM (sheet 'Samples'), n = 1
# PRKAG1 = system: PRKAG1; parameters: species or system human, MV4-11 + K-562 + COLO205 + SK-N-BE2 + OVCAR-8; conditions: read-out: apparent Kd, n = 1
# Q6ZSR9 = Q6ZSR9 (human, UniProt Q6ZSR9); parameters: species or system MV4-11 + K-562 + COLO205 + SK-N-BE2 + OVCAR-8; conditions: read-out: apparent Kd, n = 1
# RET = system: RET; parameters: species or system human, MV4-11 + K-562 + COLO205 + SK-N-BE2 + OVCAR-8; conditions: read-out: apparent Kd, n = 1
# SIK2 = system: SIK2; parameters: species or system human, MV4-11 + K-562 + COLO205 + SK-N-BE2 + OVCAR-8; conditions: read-out: apparent Kd, n = 1
# [1] = compound concentrations:100 nM and 1000 nM (sheet 'Samples')
# Q6ZSR9, sequence (Q6ZSR9 whole entry, looked up): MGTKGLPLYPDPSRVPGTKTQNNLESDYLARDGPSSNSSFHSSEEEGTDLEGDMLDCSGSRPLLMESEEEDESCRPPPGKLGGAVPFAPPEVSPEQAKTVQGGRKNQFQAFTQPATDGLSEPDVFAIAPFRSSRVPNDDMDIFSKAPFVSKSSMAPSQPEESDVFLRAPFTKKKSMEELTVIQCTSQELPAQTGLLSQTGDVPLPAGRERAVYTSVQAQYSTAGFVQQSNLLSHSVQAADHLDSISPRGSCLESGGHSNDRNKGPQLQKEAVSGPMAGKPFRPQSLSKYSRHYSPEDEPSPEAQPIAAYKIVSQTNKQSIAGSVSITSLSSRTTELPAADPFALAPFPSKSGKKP
structure (smiles),measurement,setting,value
COc1cc[nH]c1/C=C1\C(=O)Nc2ccc(F)c(C#CC3(O)CCNCC3)c21.Cl [RO0282986-001],potency estimated from few doses,"AAK1; compound concentrations: 100 nM and 1000 nM (sheet 'Samples'), CATDS: 4.4387438114571E-2",0.0517 µM
same,potency estimated from few doses,"BMP2K; compound concentrations: 100 nM and 1000 nM (sheet 'Samples'), CATDS: 9.1500909624849303E-2",0.0178 µM
same,potency estimated from few doses,"CLK1; compound concentrations: 100 nM and 1000 nM (sheet 'Samples'), CATDS: 1.0356916336546E-2",1.16 µM
same,potency estimated from few doses,"CLK4; compound concentrations: 100 nM and 1000 nM (sheet 'Samples'), CATDS: 1.25074250244867E-2",0.634 µM
same,potency estimated from few doses,"CSNK2A1;CSNK2A3; compound concentrations: 100 nM and 1000 nM (sheet 'Samples'), CATDS: 1.42353528510114E-2",0.45 µM
same,potency estimated from few doses,"CSNK2A2; compound concentrations: 100 nM and 1000 nM (sheet 'Samples'), CATDS: 2.2066768869253801E-2",0.173 µM
same,potency estimated from few doses,FLT4,0.687 µM
same,potency estimated from few doses,GAK,0.356 µM
same,potency estimated from few doses,GSK3A,0.235 µM
same,potency estimated from few doses,GSK3B,0.353 µM
same,potency estimated from few doses,"MELK; compound concentrations: 100 nM and 1000 nM (sheet 'Samples'), CATDS: 1.9967026123172499E-2",0.211 µM
same,potency estimated from few doses,"NUAK1; compound concentrations: 100 nM and 1000 nM (sheet 'Samples'), CATDS: 4.1010981116741001E-2",0.0586 µM
same,potency estimated from few doses,"PAK4; compound concentrations: 100 nM and 1000 nM (sheet 'Samples'), CATDS: 2.1447100630881601E-2",0.183 µM
same,potency estimated from few doses,PKN1; CATDS: 1.1966323436805501E-2,0.72 µM
same,potency estimated from few doses,"PRKAG1; compound concentrations: 100 nM and 1000 nM (sheet 'Samples'), CATDS: 1.1749589380403099E-2",0.761 µM
same,potency estimated from few doses,"Q6ZSR9; compound concentrations: 100 nM and 1000 nM (sheet 'Samples'), CATDS: 3.8240338432775099E-2",0.0656 µM
same,potency estimated from few doses,"RET; compound concentrations: 100 nM and 1000 nM (sheet 'Samples'), CATDS: 4.4247015083228598E-2",0.052 µM
same,potency estimated from few doses,"SIK2; compound concentrations: 100 nM and 1000 nM (sheet 'Samples'), CATDS: 1.2903831315266401E-2",0.581 µM
O=C(O)C(F)(F)F.O=c1[nH]ccc2nc(N[C@@H]3CCNC3)nc(Nc3cc(Cl)cc(Cl)c3)c12 [GSK2188764A],potency estimated from few doses,AAK1; [1],0.114 µM
same,potency estimated from few doses,BMP2K; [1],0.749 µM
same,potency estimated from few doses,CSNK2A1;CSNK2A3; [1],0.239 µM
same,potency estimated from few doses,CSNK2A2; [1],0.585 µM
same,potency estimated from few doses,MELK; [1],0.765 µM
same,potency estimated from few doses,NUAK1; [1],0.0274 µM
same,potency estimated from few doses,PAK4; [1],0.011 µM
same,potency estimated from few doses,PRKAG1; [1],0.799 µM
same,potency estimated from few doses,Q6ZSR9; [1],0.151 µM
same,potency estimated from few doses,RET; [1],1.35 µM
same,potency estimated from few doses,SIK2; [1],1.44 µM
COc1ccc(Nc2nccc(-c3ccc(NC(=O)c4cc5cc(F)ccc5[nH]4)cc3)n2)cc1 [GSK1229496A],potency estimated from few doses,"AAK1; compound concentrations: 100 nM and 1000 nM (sheet 'Samples'), CATDS: 0.25032000609497101",1.83 µM
COc1cc(Nc2nccc(N3CCC(NC(=O)c4cccc(NC(C)=O)c4)C3)n2)cc(OC)c1OC (centres unmarked) [GSK1379754A],potency estimated from few doses,"AAK1; compound concentrations: 100 nM and 1000 nM (sheet 'Samples'), CATDS: 0.175205708840038",0.41 µM
same,potency estimated from few doses,"Q6ZSR9; compound concentrations: 100 nM and 1000 nM (sheet 'Samples'), CATDS: 0.171045295105965",0.426 µM
Cl.Cl.NC(CNC(=O)c1cc(Br)c(-c2ccnc3[nH]ccc23)s1)c1ccccc1.NC(CNC(=O)c1cc(Br)c(-c2ccnc3[nH]ccc23)s1)c1ccccc1 (centres unmarked) [GSK1322949A],potency estimated from few doses,"AAK1; compound concentrations: 100 nM and 1000 nM (sheet 'Samples'), CATDS: 3.1655313708127797E-2",1.07 µM
same,potency estimated from few doses,"BMP2K; compound concentrations: 100 nM and 1000 nM (sheet 'Samples'), CATDS: 4.4675050363511E-2",0.552 µM
same,potency estimated from few doses,"CLK4; compound concentrations: 100 nM and 1000 nM (sheet 'Samples'), CATDS: 3.1125873030522201E-2",1.12 µM
same,potency estimated from few doses,PKN1; CATDS: 2.3359167172179899E-2,2.38 µM
same,potency estimated from few doses,"Q6ZSR9; compound concentrations: 100 nM and 1000 nM (sheet 'Samples'), CATDS: 3.14131871336574E-2",1.09 µM
CNc1cc(-c2ccc3c(N)n[nH]c3c2)nc(N)n1 [GSK2224810A],potency estimated from few doses,AAK1; [1],0.781 µM
same,potency estimated from few doses,BMP2K; [1],1.04 µM
same,potency estimated from few doses,CLK1; [1],0.314 µM
same,potency estimated from few doses,CLK4; [1],0.154 µM
same,potency estimated from few doses,MELK; [1],0.898 µM
same,potency estimated from few doses,Q6ZSR9; [1],0.687 µM
same,potency estimated from few doses,RET; [1],1.07 µM
CCn1c(-c2cccnc2O)nc2cnccc21 [SB-736715],potency estimated from few doses,"AAK1; compound concentrations: 100 nM and 1000 nM (sheet 'Samples'), CATDS: 1.3866746573900799E-2",1.53 µM
same,potency estimated from few doses,"PRKAG1; compound concentrations: 100 nM and 1000 nM (sheet 'Samples'), CATDS: 1.40543588651099E-2",1.49 µM
COc1ccc(-c2cc3c(N)ncnc3o2)cc1 [GW642138X],potency estimated from few doses,"AAK1; compound concentrations: 100 nM and 1000 nM (sheet 'Samples'), CATDS: 9.3740609603759906E-2",2.1 µM
